Sampled rows, rich in hits. Any-hit rate of the full collection: about 21%.
TDP1 cell CPT = qHTS for Inhibitors of human tyrosyl-DNA phosphodiesterase 1 (TDP1): qHTS in cells in presence of CPT. chicken DT40 Tdp1-/-;hTDP1 cells + 20 nM CPT, ATP luminescence, 48 h. Potency, µM (highest dose often 46.2 µM), inactives show at the top dose activity change, negative = growth inhibition, actives largely listed as inhibitors. actives 12% (n = 420,000); note: potency is the fitted concentration of half-maximal effect; nearly all actives have a fitted effect of over 55% in size
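Cell growth measured by CellTiter-Glo luminescence after a minimum 48 h, 37 C compound exposure with 20 nM CPT in Tdp1-knockout DT40 cells stably expressing hTDP1, seeded 400/well; qHTS titration format.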
TDP1 cell noCPT = qHTS for Inhibitors of human tyrosyl-DNA phosphodiesterase 1 (TDP1): qHTS in cells in absence of CPT. DT40 Tdp1-/- hTDP1 cells, no CPT, ATP luminescence, 48 h. Potency, µM (titrated, usually from 46.2 µM), inactives show at the highest dose activity change, negative = growth inhibition, hits mostly inhibitors. actives 15% (n = 420,000). AID 686978, 2013; note: potency is the fitted concentration of half-maximal effect; nearly all actives have a fitted effect of over 55% in size
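Growth kinetics read by CellTiter-Glo luminescence after ≥48 hr at 37 °C. Cells: DT40 Tdp1-/- stably carrying human TDP1, 400 per well, compound exposure in the absence of CPT (DMSO vehicle).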
Gal4-VP16 FLuc = VP16 counterscreen qHTS for inhibitors of ROR gamma transcriptional activity | actives 3.5% (n = 310,000) | Drosophila S2 Gal4-VP16 UAS-luciferase, luminescence, 20 h | Potency, µM (series often up to 53.6 µM), for the others: top-dose activity, negative = inhibition, hits mostly inhibitors | AID 2546, 2010;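 note: Gal4-VP16 expression switched on by copper sulfate through the metallothionein promoter; potency is the fitted concentration of half-maximal effect; nearly all actives have a fitted effect of over 50% in size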
RORg inh = qHTS for inhibitors of ROR gamma transcriptional activity. Potency, µM (doses to about 53.6 µM), for the others: at the top dose activity change, negative = inhibition, most hits filed as inhibitors. actives 5.4% (n = 310,000). Nuclear receptor ROR-gamma (Mus musculus), P51450. Drosophila S2 Gal4-RORgamma UAS-luciferase reporter, 20 h. AID 2551, 2010; note: potency is the fitted concentration of half-maximal effect; nearly all actives have a fitted effect of over 60% in size
Target sequence (P51450 whole entry, looked up, the tested form may be a part): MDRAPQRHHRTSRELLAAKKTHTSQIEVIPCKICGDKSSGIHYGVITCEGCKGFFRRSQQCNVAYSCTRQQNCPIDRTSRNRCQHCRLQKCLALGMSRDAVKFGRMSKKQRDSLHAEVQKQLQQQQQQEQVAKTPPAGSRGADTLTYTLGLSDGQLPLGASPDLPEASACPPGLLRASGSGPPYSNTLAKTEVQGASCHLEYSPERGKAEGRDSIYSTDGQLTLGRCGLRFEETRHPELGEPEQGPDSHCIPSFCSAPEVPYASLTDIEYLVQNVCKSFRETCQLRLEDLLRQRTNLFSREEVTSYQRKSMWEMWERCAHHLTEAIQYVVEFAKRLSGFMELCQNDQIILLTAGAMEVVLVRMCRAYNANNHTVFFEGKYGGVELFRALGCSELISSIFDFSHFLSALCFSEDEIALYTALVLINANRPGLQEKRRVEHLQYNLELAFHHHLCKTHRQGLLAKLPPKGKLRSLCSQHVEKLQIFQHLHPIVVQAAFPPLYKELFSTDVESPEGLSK
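Compounds are pin-transferred onto Drosophila Schneider cells expressing a copper-inducible Gal4–ROR gamma transactivation domain fusion. After 1 hr, copper sulfate is added to 700 uM final; luciferase is read 20 hr later.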
IL1B secr inh = qHTS for Inhibitors of Inflammasome Signaling: IL-1-beta AlphaLISA Primary Screen; THP-1 LPS/ATP IL-1B secretion, AlphaLISA, 16 h; hits give low values; activity change, % at 57.5 µM; actives 4.7% (n = 360,000); AID 743279, 2014; in the data active = activity change below about -50%; inconclusive = mostly about -30% to -49%
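THP-1 cells pretreated 1 hr with compounds (up to 57.5 uM final), then stimulated with LPS (250 ng/mL final) plus ATP (1.25 mM final); secreted IL-1B measured by AlphaLISA after 16 hr, decreased signal indicating inhibition.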
ELG1 DNA repair = qHTS screen for small molecules that inhibit ELG1-dependent DNA repair in human embryonic kidney (HEK293T) cells expressing luciferase-tagged ELG1; AID 504467, 2011; Potency, µM (top dose mostly 46.1 µM), for inactives: at the top dose activity change, negative = inhibition, most hits filed as inhibitors; actives 2.3% (n = 330,000); HEK293T ELG1-luciferase reporter, luminescence, 16 h; DNA damage induced by 5-fluorouridine; note: potency is the fitted concentration of half-maximal effect; nearly all actives have a fitted effect of over 55% in size
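Step one: seed 2,000 cells per well. Step two: pin-transfer compound or DMSO alongside 5-fluorouridine. Step three: incubate 16 hr, 37 °C, 5% CO2. Step four: add ONE-Glo, wait 30 min, read luminescence.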
Starred values were filed as active, the others as inactive; i = inactive; u = inconclusive; x = no result shown; [ ] = another dose, or the depositor's remark. Unless noted, calls come from the whole dose curve; as a rule, active = well fitted curve in the direction sought with a large enough effect; inconclusive = small, poorly fitted or top-dose-only effect, or another doubt; inactive = no such curve, though single readings can be large; an effect the other way counts as inactive or inconclusive. % is set by controls: 0 for no effect and ±100 for the full control effect.

SMILES | TDP1 cell CPT | TDP1 cell noCPT | Gal4-VP16 FLuc | RORg inh | IL1B secr inh | ELG1 DNA repair
COc1ccc(S(=O)(=O)NCC(c2cccnc2)N2CCN(c3ccc(F)cc3)CC2)cc1C (stereo unspecified) | 14.6µM* | 16.4µM* | -10.6% | u | u | u
CN(C)c1cccc(C(=O)OCc2cc(=O)oc3cc(O)ccc23)c1 | u | u | u | 8.91µM* | 31.9 | 9.8%
CCCC(=O)c1ccc(N2CCN(S(=O)(=O)c3ccccc3)CC2)c(F)c1 | u | u | u | u | 16.1 | u
O=[N+]([O-])c1ccc(Cl)cc1NCc1cccnc1 | 7.4% | 3.2% | x | x | -9.4 | x
Cc1ccc(NC(=O)Nc2ccno2)cc1 | u | 16.4µM* | -9.3% | 16.0% | -12.5 | 1.0%
Cc1cc(C)n(-c2ccc(C(=O)O)cc2)n1 | -9.7% | -22.5% | -1.8% | -1.3% | i | 25.5%
O/N=C(/c1ccccc1)c1cc2cc(Br)cc(Br)c2o1 | -17.7% | u | -0.7% | -27.3% | -85.3* | -5.8%
COCCn1c(N)c(N(Cc2ccccc2)C(=O)c2ccc(N3CCCC3=O)cc2)c(=O)[nH]c1=O | -11.2% | 29.7% | x | x | -4.6 | x
COc1ccc(CNc2ccnc(-c3cccc(NS(C)(=O)=O)c3)n2)c(OC)c1 | u | u | -4.6% | 25.3% | x | x
CCOC(=O)c1cc2c(=O)n3ccccc3nc2n(Cc2ccco2)c1=NC(=O)c1cc(C)cc(C)c1 | 1.3µM* | 1.16µM* | x | x | x | x
COc1cccc(NC(=O)Cn2c(=O)n(CCCC(=O)NCc3ccc4c(c3)OCO4)c(=O)c3ccccc32)c1 | -12.1% | -3.2% | x | x | x | x
CCN(CC)C(=O)Nc1ccc(Br)cc1 | 9.0% | -8.8% | -5.2% | 15.2% | -9.4 | -5.7%
O=C(CNC(=O)c1ccc2c(c1)OCCO2)N/N=C/c1ccc(O)cc1O | u | 18.4µM* | -3.9% | -11.5% | 9.5 | -10.3%
c1ccc(OCCNc2nc(NCC3CC3)nc3ccsc23)cc1 | 4.61µM* | 4.61µM* | x | x | u | x
CN(CC(=O)NCCN1CCN(c2ccccc2)CC1)S(=O)(=O)c1ccc2c(c1)CCC(=O)N2 | u | u | 5.5% | 15.7% | 16.3 | 0.3%
Cc1cccc(C)c1NC(=O)CNC(=O)c1ccc(N2CCCC2=O)cc1 | 12.5% | 4.6% | x | x | -7.4 | 8.9%
CCc1ccc(N(C(=O)c2snc(C(N)=O)c2N)C(C(=O)NCC2CCCO2)c2cccs2)cc1 (stereo unspecified) | u | 20.6µM* | -6.2% | 37.7% | 13.6 | u
CC1CCC(C(C)C)C(OC(=O)COC(=O)c2cc(O)ccc2N)C1 (stereo unspecified) | u | u | u | -4.4% | -80.4* | -0.4%
CC1(C)C[C@@H]2C[C@@](C)(CN2C(=O)c2cc(COc3cccc(C(F)(F)F)c3)on2)C1 | u | 18.4µM* | u | -31.0% | -61.1* | -1.9%
CC(=O)OC1CC2C(C)(C)C(=O)[C@@H]3OC3[C@@]2(C)C2CC[C@]3(C)C(=CC(=O)OC3c3ccoc3)[C@]12C (stereo partly specified) | 11.0% | -5.2% | 2.9% | 8.9% | x | x
Cc1ccc(Nc2nc(CSc3nnc(-c4ccncc4)n3C)cs2)cc1 | -17.8% | u | u | 15.8µM* | u | u
Cc1oc(-c2ccc(Cl)cc2)nc1CN1CCC(C(=O)N2CCN(Cc3ccccc3)CC2)CC1 | u | u | -3.1% | -9.3% | -59.8* | u
CN(/C(=N\S(=O)(=O)c1ccccc1)c1ccccc1)c1ccc(O)cc1 | u | u | -0.5% | 19.4% | 30.6 | 3.5%
COC(=O)c1ccccc1NC(=O)c1noc2c1CC(C(C)(C)C)CC2 (stereo unspecified) | u | 20.6µM* | 2.7% | 15.3% | 6.4 | 7.5%
COCC(C)NC(C(=O)Nc1cccc(C(C)=O)c1)c1ccccc1 (stereo unspecified) | -4.8% | -12.0% | -7.8% | -1.4% | -3.2 | 6.3%
SMILES | TDP1 cell CPT | TDP1 cell noCPT | Gal4-VP16 FLuc | RORg inh | IL1B secr inh | ELG1 DNA repair
O=c1cnn(-c2ccc(Cl)cc2Cl)c(-c2ccccc2)c1 | u | 23.1µM* | -4.7% | 14.0% | -17.4 | -3.4%
CCC(C(=O)Nc1cc(-c2cn3cccnc3n2)ccc1C)c1ccccc1 (stereo unspecified) | -30.0% | -24.7% | x | x | x | x
COc1ccccc1NC(=O)COC(=O)c1cnccn1 | 7.8% | 2.4% | 5.2% | -29.8% | -1.3 | 18.3%
O=C(CSc1ncc(-c2ccccc2)nn1)NCc1ccco1 | -22.0% | -16.0% | -0.6% | -0.1% | 19.2 | -2.2%
CCCn1c(=O)c2sccc2n2c(CCCC(=O)Nc3ccc(C)c(F)c3)nnc12 | u | 23.1µM* | x | x | x | x
COc1ccc(CCNc2ncnc3[nH]ncc23)cc1OC | 14.6µM* | 14.6µM* | 12.6µM* | -27.2% | 3.7 | u
COCCNC(=O)C(=O)N/N=C/c1ccc(C(=O)OC)cc1 | -3.9% | -0.1% | -10.6% | -0.1% | -1.6 | 3.6%
CCOC(=O)C1=C(C)N(CC(C)C)C(=O)/C1=C\c1ccc(OCC(=O)Nc2ccccc2)cc1 | -8.6% | u | -6.9% | 32.5% | -12.6 | u
CC(=O)c1ccc(N2CCN(c3nc4ccccc4c4nc(-c5cccc(C)c5)nn34)CC2)cc1 | -8.3% | -12.6% | x | x | x | x
Cc1ccc(Cn2cc(CN3CC(N4CCN(Cc5ccccc5F)CC4)CS3(=O)=O)nn2)cc1 (stereo unspecified) | u | 16.4µM* | x | x | -1.5 | x
O=C(N/N=C/c1ccc[nH]1)c1ccccc1O | 26.2% | -9.8% | 5.62µM* | 1.26µM* | -1.2 | u
Cc1ccc(C)c(N2CCN(C(=O)c3cnc4c(-c5ccccc5)c(C)nn4c3C)CC2)c1 | 25.9µM* | u | x | x | x | x
c1ccc(CNc2ccnc(-c3ccoc3)n2)cc1 | -0.6% | -22.2% | u | u | x | x

Assay outcomes from PubChem.
